Screening results deposited in PubChem by several laboratories.
Sampled rows, rich in hits. Any-hit rate of the full collection: about 6.7%.
BoNT-A LC inh2: blocks Botulinum neurotoxin A light chain protease; inhibition, % at 10 µM; hit rate 0.17% among 360,000; AID 588499; multiplex microsphere protease substrate cleavage, flow cytometry; further: plate controls were buffer without enzyme for full effect and enzyme alone for no effect
BoNT-F LC inh: BoNT F light chain protease inhibition. Multiplex microsphere protease cleavage assay, flow cytometry. inhibition, % at 10 µM. hit rate 0.22% among 360,000. AID 588497; in the data active means inhibition above about 35%, passing the limit was not always enough; inconclusive means no clear call, values can overlap the other calls; further: plate controls were buffer without enzyme for full effect and enzyme alone for no effect
Autofluor counter: counter-screen for toxin protease inhibitors: compound fluorescence. compound autofluorescence counterscreen, microsphere flow cytometry; stronger effect = higher value. hit rate 3.1% among 360,000. fluorescence intensity (concentration not given with the values); in the data active means fluorescence intensity above about 16000; inconclusive means no clear call, values can overlap the other calls
FBA Mtb inh: inhibits M. tuberculosis FBA enzyme | P9WQA3 | purified M. tuberculosis FBA, fluorescence read-out | inhibition, % at 1 µM | hit rate 2.3% among 360,000 | AID 588726; in the data active means inhibition above about 27%;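 further: 0% = vehicle and 100% = reference inhibitor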
Target sequence (P9WQA3 whole entry, looked up): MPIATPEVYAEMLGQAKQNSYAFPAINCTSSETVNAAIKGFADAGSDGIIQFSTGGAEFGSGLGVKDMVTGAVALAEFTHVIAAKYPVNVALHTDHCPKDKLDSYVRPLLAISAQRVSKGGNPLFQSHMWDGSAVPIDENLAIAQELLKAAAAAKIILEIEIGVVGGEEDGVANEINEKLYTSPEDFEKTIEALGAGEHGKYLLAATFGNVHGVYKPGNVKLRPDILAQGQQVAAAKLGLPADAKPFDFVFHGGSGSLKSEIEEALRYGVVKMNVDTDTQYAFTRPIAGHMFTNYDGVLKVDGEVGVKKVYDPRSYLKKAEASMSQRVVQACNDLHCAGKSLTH
Anthrax LF prot: anthrax lethal factor protease inhibition. hit rate 0.12% among 360,000. inhibition, % at 10 µM. multiplex microsphere protease cleavage assay, LF. P15917; further: plate controls were buffer without enzyme for full effect and enzyme alone for no effect
GDH-TPI counter-1: counter-screen for M. tuberculosis FBA inhibitors: GDH-TPI coupled enzymes | GDH-TPI coupled enzyme counterscreen, NADH absorbance | inhibition, % at 4.8 µM | hit rate 1.2% among 360,000 | AID 588335; in the data active means inhibition above about 30%;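 further: 0% = DMSO wells and 100% = wells lacking the enzyme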
Mtb FBA inh conf: confirmation of M. tuberculosis fructose-bisphosphate aldolase inhibitors. shares compounds with FBA Mtb inh. purified M. tuberculosis FBA, fluorescence read-out. inhibition, % at 1 µM. hit rate 78% among 5,600; in the data active means inhibition above about 27%;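 further: 0% = vehicle wells and 100% = reference inhibitor wells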
GDH-TPI counter-2: counter-screen for M. tuberculosis FBA inhibitors: GDH-TPI coupled enzyme inhibition; GDH-TPI coupled enzyme counterscreen, fluorescence; inhibition, % at 1 µM; shares compounds with FBA Mtb inh; hit rate 81% among 5,600; in the data active means inhibition above about 10%
GDH-TPI DR: GDH-TPI dose response counter-screen for Mtb FBA | shares compounds with FBA Mtb inh | hit rate 79% among 170 | IC50, µM | AID 652145 | GDH-TPI coupled enzyme assay, fluorescence, artifact counterscreen; call rule not given here
Numbers without * were called inactive; ? = inconclusive; . = not tested or not shown; + = active, no number; ! = a repeat was not active. Unless noted, no stated cut-off is given here; in the data, active means inhibition above about 30%; inconclusive means no clear call, values can overlap the other calls; inactive means below that.

SMILES	BoNT-A LC inh2	BoNT-F LC inh	Autofluor counter	FBA Mtb inh	Anthrax LF prot	GDH-TPI counter-1	Mtb FBA inh conf	GDH-TPI counter-2	others
N=c1c(S(=O)(=O)c2ccc(F)cc2)cc2c(=O)n3ccccc3nc2n1CC1CCCO1 (stereo unspecified)	2.5	7.4	5191	83.6*	0.0	6.6	96.9*	79.4*
COc1cc(-c2cc(-c3ccc(O)cc3)nc(N)c2C#N)ccc1O	-0.3	-1.9	3582	5.1	1.5	17.8	.	.
CN(C)/C=N/c1nc2nccc(-c3ccc(Cl)cc3)n2n1	-0.5	-4.8	4353	72.2*	-0.1	19.1	-4.2	-5.0
CCN1CCSc2ccc(C(=O)NCc3ccccc3F)cc21	-0.5	-6.2	4761	86.9*	-1.9	12.0	+	+
O=c1c(-c2ccccc2)c(O)nc2ccccn12	-0.9	-12.2	8907	7.2	-7.5	17.5	.	.
Cc1ccc(Nc2nc(C)c(CCC(C)C)c(=O)[nH]2)cc1	0.8	-5.1	3586	2.8	-2.0	-1.9	.	.
COCCCNc1ccn2nc(-c3ccccc3)cc2n1	0.0	6.8	3495	20.6	-3.8	6.7	.	.
CCn1c(SCC(=O)NC2CC2)nnc1-c1cccs1	2.9	7.1	7427	-0.7	2.3	7.0	.	.
CCN(CC)CCOC(=O)C1(C2CCCCC2)CCCCC1	0.1	-1.2	6031	0.2	-4.6	-4.7	.	.
COC(=O)N/N=C\c1cc2c(cc1Br)OCO2	0.4	-0.6	4636	-1.7	3.0	11.0	.	.
O=C(/C=C/c1cccc(F)c1)Nc1ccc(S(=O)(=O)Nc2ncccn2)cc1	-2.3	-8.0	6911	92.8*	-2.5	28.8	29.3*	3.5	GDH-TPI DR=>10
COc1cccc(NC(=O)c2csc3c2CCCC3)c1	0.1	-3.7	2482	1.5	1.9	-0.6	.	.
c1cncc(-c2noc(-c3cccc4ccccc34)n2)c1	0.4	-8.2	10405	28.4*	-0.1	4.0	22.1	19.5*
NC(=O)c1ccccc1NCC(=O)c1ccc(F)cc1	-0.5	-4.1	3543	30.6*	4.9	-4.4	102.6*	86.8*
CC(C)N1CCN(Cc2cccs2)CC1CCO (stereo unspecified)	0.1	1.4	2511	-0.8	0.4	4.3	.	.
O=C(CN1CCN(c2ncccn2)CC1)NCc1ccc2c(c1)OCO2	0.6	-3.0	4282	0.3	-4.4	-6.3	.	.
COc1ccc(C(=O)NC(=S)N2CC(C)OC(C)C2)cc1 (stereo unspecified)	0.1	-5.6	2569	3.2	2.9	0.4	.	.
CCCn1nc2cc(C(=O)NC3CCc4ccccc43)ccc2c1OCC (stereo unspecified)	0.3	-6.7	3835	39.5*	1.2	0.5	71.4*	63.7*
O=C(NNc1cc(N2CCOCC2)nc(N2CCOCC2)n1)c1ccc([N+](=O)[O-])cc1	0.4	-0.1	4562	-0.3	-4.6	9.5	.	.
CCC(=O)N1CCN(CCN=CC2=C(O)CC(c3ccc(OC)cc3)CC2=O)CC1 (stereo unspecified)	-0.9	-6.3	1956	58.9*	-2.0	6.1	88.0*	82.1*
CCCc1nc2c3ccccc3ccn2c1Cc1cccc(Cl)c1	0.0	1.6	6534	6.3	-5.3	.	.	.
Cc1c(Br)c(C(=O)NCc2cc3cc(Cl)ccc3[nH]2)nn1C	0.2	2.1	2394	66.3*	0.3	10.7	85.4*	83.7*
CCCn1c(-c2cccs2)nc2c1c(=O)[nH]c(=O)n2Cc1ccccc1	0.3	-6.0	4177	32.5*	4.1	5.7	130.5*	102.4*
COc1ccc2cc(C(=O)C3CCCN(Cc4cnc(C)s4)C3)ccc2c1 (stereo unspecified)	1.0	1.3	4610	40.8*	-4.4	8.7	+	+
c1csc(Cn2c(-c3cccs3)nc3ccccc32)c1	4.6	1.6	?	63.2*	?	34.1*	25.5	27.7*
SMILES	BoNT-A LC inh2	BoNT-F LC inh	Autofluor counter	FBA Mtb inh	Anthrax LF prot	GDH-TPI counter-1	Mtb FBA inh conf	GDH-TPI counter-2	others
c1ccc2c(-c3nc4ccccc4[nH]3)cccc2c1	-0.2	4.5	3446	107.3*	-9.6	0.4	79.7*	42.2*
O=c1[nH]c(CN2CCCCC2)nc2ccccc12	0.6	-2.4	2771	-1.6	-3.3	-10.4	.	.
O=[N+]([O-])c1cccc(C(=Nc2ccc(Cl)cc2)NO)c1	-0.9	-7.5	6289	3.0	-5.0	8.2	.	.
COc1cc2ncnc(NCc3ccccc3)c2cc1OC	-0.5	-4.0	2424	0.0	0.4	-5.4	.	.
O=C(CCNC(=O)c1ccccc1Cl)Nc1cc(C(F)(F)F)ccc1N1CCCC1	1.3	5.8	4359	2.9	2.5	2.1	.	.
Nc1nc2c(c(=O)[nH]1)CN(Cc1ccccc1)CC2	0.6	0.5	2922	53.4*	-3.7	19.8	107.5*	98.7*
O=C(NCc1ccncc1)/C(=C\c1ccc(F)cc1)NC(=O)c1ccccc1	-1.7	-3.2	2899	44.8*	-1.8	0.8	185.1*	151.2*
Cc1ccc(C2=NN(C(=S)Nc3ccccc3)C(c3ccco3)C2)cc1 (stereo unspecified)	-0.2	-4.1	2975	-0.4	-1.5	27.6	.	.
COc1ccc(C(=O)NCCCNc2nc3cc(C)cc(C)c3cc2C#N)cc1	3.3	3.0	3547	37.5*	2.0	-0.5	3.3	-6.1
CCc1sc(C(=O)Nc2ccc(NC(C)=O)cc2)cc1C	-0.5	-2.4	2486	27.1*	-1.1	2.3	0.6	-0.1
O=C(O)CCNc1ccc(NCCC(=O)O)c2c1C(=O)c1ccccc1C2=O	-5.5	-13.5	2969	90.1*	-1.4	23.5	4.2	2.7
CCOC(=O)c1ccccc1NC(=O)c1cccnc1	0.7	2.8	10557	7.0	-1.0	4.3	.	.
Cn1c(-c2cccs2)nc2ccccc21	0.2	-1.5	3913	59.4*	-1.9	-4.4	11.1	-4.1	GDH-TPI DR=2.6*
O=[N+]([O-])c1ccc(/C=N/Nc2ccccn2)cc1	-0.5	2.6	3069	-2.9	-0.7	13.2	.	.
CCN1CCN(Cc2ccc(NC(=O)c3ccc(C)c(NC(=O)c4cccc5[nH]ccc45)c3)cc2C(F)(F)F)CC1	-0.1	-16.1	3897	30.5*!	-2.8	-9.9	+	+
COc1ccc2nc(C(c3ccc(C)cc3)n3c(-c4ccccc4Br)nc4ccccc43)[nH]c2c1 (stereo unspecified)	-0.6	-7.7	5682	52.4*	-1.4	.	+	+
